Test results taken from PubChem BioAssay (NCATS).
Records with an inconclusive call do not appear. Active and inactive are the calls of the source. Calls come from the whole dose curve; as a rule, active = well fitted curve in the direction sought with a large enough effect; inconclusive = small, poorly fitted or top-dose-only effect, or another doubt; inactive = no such curve, though single readings can be large; an effect the other way counts as inactive or inconclusive. Where a SMILES comes first, the peptide text is derived from it. The star is where a group is joined. Cbz = O=C(OCc1ccccc1)*; CH2Cl = ClC*

Legend:
[1] = tested on: HEK293; experiment: Cytotoxic Profiling of Annotated Libraries Using Quantitative High-Throughput Screening (AID 1296008); settings: Five cell lines viability, CellTiter-Glo ATP luminescence, 48-72 h; max response: stronger effect = lower value; note: nearly all actives have a fitted effect of over 60% in size; note: potency is the fitted concentration of half-maximal effect; for max response: % is set by controls: 0 for no effect and ±100 for the full control effect
Summary of the method: (§1)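 Cells exposed to compounds for 48 or 72 hr at 37 degrees Celsius. Viability read as ATP-coupled luminescence with CellTiter-Glo after 10 min at room temperature.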

[2] = tested on: CASKI; experiment: Primary qHTS to identify gynecologic anti-cancer compounds using libraries of approved drugs and bioactive compounds (AID 1345084); settings: Gynecologic cancer cell panel viability, ATPlite luminescence, 48 h; series mostly up to 57.5 µM; note: nearly all actives have a fitted effect of over 55% in size; note: potency is the fitted concentration of half-maximal effect
Summary of the method: (§2)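 Cytotoxicity screen measuring ATP content by luciferase luminescence. Each compound is applied at five concentrations for 48 h at 37 C with 5% CO2.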

[3] = tested on: HeLa; experiment: as above; settings: Gynecologic cancer cell panel viability, ATPlite luminescence, 48 h; series mostly up to 57.5 µM
Summary of the method: as §2

[4] = tested on: Hek293T; experiment: as above; settings: Gynecologic cancer cell panel viability, ATPlite luminescence, 48 h, control line for the selectivity index; series mostly up to 57.5 µM
Summary of the method: as §2

[5] = tested on: JEG-3; experiment: as above; settings: Gynecologic cancer cell panel viability, ATPlite luminescence, 48 h; series mostly up to 57.5 µM
Summary of the method: as §2

[6] = tested on: OV90; experiment: as above; settings: Gynecologic cancer cell panel viability, ATPlite luminescence, 48 h; series mostly up to 57.5 µM
Summary of the method: as §2

[7] = tested on: HaCat; experiment: Cytotoxic Profiling of Annotated Libraries Using Quantitative High-Throughput Screening (AID 1296008); settings: Five cell lines viability, CellTiter-Glo ATP luminescence, 48-72 h; max response: stronger effect = lower value; note: nearly all actives have a fitted effect of over 60% in size; note: potency is the fitted concentration of half-maximal effect; for max response: % is set by controls: 0 for no effect and ±100 for the full control effect
Summary of the method: as §1

[8] = tested on: KB-3-1; experiment: as above; settings: Five cell lines viability, CellTiter-Glo ATP luminescence, 48-72 h; max response: stronger effect = lower value
Summary of the method: as §1

[9] = tested on: NIH3T3; experiment: as above; settings: Five cell lines viability, CellTiter-Glo ATP luminescence, 48-72 h; max response: stronger effect = lower value
Summary of the method: as §1

[10] = tested on: HACAT; experiment: qHTS assay to identify novel small-molecules to repurpose for Merkel cell carcinoma treatment (AID 1296009); settings: MCC and control cell lines, CellTiter-Glo viability, 72 h; at 44.8 µM (top of the series) unless noted; note: nearly all actives have a fitted effect of over 60% in size
Summary of the method: (§3)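 Cells were treated for 72 hr at 37 degree celsius with compounds in 8- or 11-point dose response. Viability was read by CellTiter-Glo luminescence, normalized to no-cell (cytotoxicity) and DMSO controls.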

[11] = tested on: C33A; experiment: Primary qHTS to identify gynecologic anti-cancer compounds using libraries of approved drugs and bioactive compounds (AID 1345084); settings: Gynecologic cancer cell panel viability, ATPlite luminescence, 48 h; series mostly up to 57.5 µM; note: nearly all actives have a fitted effect of over 55% in size; note: potency is the fitted concentration of half-maximal effect
Summary of the method: as §2

[12] = tested on: Es-2; experiment: as above; settings: Gynecologic cancer cell panel viability, ATPlite luminescence, 48 h; series mostly up to 57.5 µM
Summary of the method: as §2

[13] = tested on: NIH3T3; experiment: qHTS assay to identify novel small-molecules to repurpose for Merkel cell carcinoma treatment (AID 1296009); settings: MCC and control cell lines, CellTiter-Glo viability, 72 h; series mostly up to 44.8 µM; note: nearly all actives have a fitted effect of over 60% in size
Summary of the method: as §3

[14] = tested on: CAOV3; experiment: Primary qHTS to identify gynecologic anti-cancer compounds using libraries of approved drugs and bioactive compounds (AID 1345084); settings: Gynecologic cancer cell panel viability, ATPlite luminescence, 48 h; series mostly up to 57.5 µM; note: nearly all actives have a fitted effect of over 55% in size; note: potency is the fitted concentration of half-maximal effect
Summary of the method: as §2

C=C1C(=O)O[C@H]2C[C@@H](C)[C@@H]3CCC(=O)[C@@]3(C)C[C@H]12
inactive: Potency [3]
active: Potency [1] 6.51 µM | Potency [2] 7.94 µM | Potency [4] 25.1 µM | Potency [5] 15.8 µM | Potency [6] 22.4 µM

COC(=O)c1sccc1S(=O)(=O)Nc1ccc(Nc2ccccc2)cc1OC
inactive: outcome [7] | max response [8] -21.5% | max response [9] 1.31% | outcome [10] | Potency [11] | Potency [2] | Potency [12] | Potency [3] | Potency [4] | Potency [5] | Potency [6]

CC(=O)OC1[C@H]2[C@@H](C[C@@H](C)[C@@H]3C=CC(=O)[C@@]13C)OC(=O)[C@@H]2C (stereo partly drawn)
active: Potency [1] 16.4 µM
inactive: Potency [6]

O=C(Nc1ncc([N+](=O)[O-])s1)c1ccccc1O
active: Potency [8] 8.2 µM
inactive: outcome [7] | outcome [9] | outcome [10] | Potency [13] | Potency [11] | Potency [14] | Potency [2] | Potency [3] | Potency [4] | Potency [5] | Potency [6]

C=C1[C@H]2CC[C@H](C(=O)O)[C@@]23CC[C@H](C3)C1(C)C
inactive: max response [7] -74.2% | outcome [8] | outcome [9] | Potency [13] | Potency [11] | Potency [14] | Potency [12] | Potency [3] | Potency [4] | Potency [5] | Potency [6]

C=C1C(=O)OC2C1CCC1(C)C(O)CC=C(C)C21 (stereo not drawn)
inactive: outcome [7] | max response [8] 0.514% | outcome [9] | outcome [10] | Potency [11] | Potency [14] | Potency [2] | Potency [12] | Potency [3] | Potency [4] | Potency [5] | Potency [6]

CC(C)C[C@H](NC(=O)CNC(=O)OCc1ccccc1)C(=O)N[C@@H](Cc1ccccc1)C(=O)CCl (Cbz-Gly-Leu-Phe-CH2Cl)
inactive: Potency [2] | Potency [3] | Potency [6]
active: Potency [1] 9.2 µM

O=C(NCc1cccs1)c1cc2nc(-c3ccco3)cc(C(F)(F)Cl)n2n1
inactive: outcome [7] | max response [8] 3.07% | max response [9] -24.5% | outcome [10] | Potency [11] | Potency [14] | Potency [2] | Potency [12] | Potency [3] | Potency [4] | Potency [5] | Potency [6]

CCC(=O)N1CCOc2c(cc(-c3ccc(OC)c(OC)c3)cc2OC[C@H]2CCCN(C)C2)C1
inactive: max response [7] 3.21% | max response [8] -9.43% | outcome [9] | Potency [13] | Potency [11] | Potency [14] | Potency [2] | Potency [12] | Potency [3] | Potency [4] | Potency [5] | Potency [6]

CCCc1cc(C)[nH]c(=O)c1CNC(=O)c1cc(-c2ccnc(N3CCN(C)CC3)c2)cc2c1cnn2C(C)C
active: Potency [1] 8.2 µM | Potency [3] 35.5 µM

O=C(Nc1cnc(Cl)nc1)c1ccc(F)c(F)c1
inactive: outcome [7] | max response [8] 3.36% | max response [9] 1.41% | outcome [10] | Potency [11] | Potency [14] | Potency [2] | Potency [12] | Potency [3] | Potency [4] | Potency [5] | Potency [6]

O=C(Nc1ccc(C(F)(F)F)cn1)N1CCN(c2ncccc2C(F)(F)F)CC1
inactive: outcome [7] | max response [8] -14.9% | max response [9] -8.79% | outcome [10] | Potency [11] | Potency [14] | Potency [2] | Potency [12] | Potency [3] | Potency [4] | Potency [5] | Potency [6]

C/C1=C\CCC2=CC(OC2=O)C(C)(C)/C=C/C1=O (stereo not drawn)
active: Potency [1] 6.51 µM
inactive: Potency [3]

CC(=O)O[C@@H]1C2=C(O)C(=O)[C@](C)(OC(C)=O)C(=O)C2=CO[C@@]12O[C@@H](C)CC[C@H]2OC(C)=O
inactive: outcome [7] | outcome [8] | max response [9] -10.7% | outcome [10] inactive [at 17.4 µM] | Potency [11] | Potency [2] | Potency [12] | Potency [3] | Potency [4] | Potency [5] | Potency [6]

Cn1c(=O)c(F)c(Nc2ccc(I)cc2F)c2c(=O)n(CC(O)CO)cnc21 (stereo not drawn)
inactive: max response [8] -14.5% | Potency [11] | Potency [14] | Potency [3] | Potency [4] | Potency [5]
active: Potency [7] 6.51 µM | Potency [9] 1.3 µM | Potency [12] 3.16 µM

CC[C@H](C(=O)Nc1ccccc1N1CCCC1)c1ccccc1
inactive: max response [7] -11.1% | max response [8] -2.95% | max response [9] -0.387% | Potency [11] | Potency [14] | Potency [2] | Potency [4] | Potency [5] | Potency [6]

CN(C)CCn1cc(-c2ccc(F)cc2)c(-n2cccc2)n1
inactive: max response [7] 4.28% | max response [8] -2.07% | max response [9] -6.89% | Potency [11] | Potency [2] | Potency [12] | Potency [3] | Potency [4] | Potency [5] | Potency [6]

CC1=C(c2ccc(NC(=O)c3c(F)cccc3F)cc2)CN(c2nccs2)CC1
inactive: max response [7] -2.64% | outcome [8] | max response [9] -1.55% | Potency [11] | Potency [14] | Potency [2] | Potency [12] | Potency [3] | Potency [4]
